The values that follow come from PubChem BioAssay (EPA / NIEHS).

SMILES strings stand for the structures. Records with an inconclusive call do not appear. Calls of active or inactive are those of the source. Rule for the calls: active = hit-call score of the fitted dose curve at least 0.9, where 1 is the maximum; inconclusive = response in the unintended direction; inactive = score below 0.9.

Assay [1] addresses guinea pig Serotonin, 5-Hydroxytryptamine Receptor 4 (5HT4), HTR4 (gene 100135548) (UniProt O70528). The experiment in a line: NVS_GPCR_g5HT4: NovaScreen (NVS) G Protein-Coupled Receptor Assay for guinea pig Serotonin, 5-Hydroxytryptamine Receptor 4 (5HT4) (AID 2283294). Summed up:
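Guinea pig striatal membranes; radioligand competitive displacement, filtration and scintillation counting after 1 h. Primary screen in duplicate at 25 uM; actives then tested in concentration series; loss of binding signal fitted relative to DMSO.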

In assay [2] the target is human Vasopressin 1A Receptor (V1A), AVPR1A (gene 552) (UniProt P37288). Put plainly: NVS_GPCR_hV1A: NovaScreen (NVS) G Protein-Coupled Receptor Assay for human Vasopressin 1A Receptor (V1A) (AID 2283284). A digest of the protocol: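 Cell-free radioligand displacement on human platelet preparations, 1.5 h incubation, filter-based scintillation counting. Chemicals first tested in duplicate at 25 uM; actives then run in concentration-response up to 50 uM, loss of signal fitted against DMSO.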
human Vasopressin 1A Receptor (V1A), AVPR1A (gene 552), sequence (P37288 whole entry, looked up): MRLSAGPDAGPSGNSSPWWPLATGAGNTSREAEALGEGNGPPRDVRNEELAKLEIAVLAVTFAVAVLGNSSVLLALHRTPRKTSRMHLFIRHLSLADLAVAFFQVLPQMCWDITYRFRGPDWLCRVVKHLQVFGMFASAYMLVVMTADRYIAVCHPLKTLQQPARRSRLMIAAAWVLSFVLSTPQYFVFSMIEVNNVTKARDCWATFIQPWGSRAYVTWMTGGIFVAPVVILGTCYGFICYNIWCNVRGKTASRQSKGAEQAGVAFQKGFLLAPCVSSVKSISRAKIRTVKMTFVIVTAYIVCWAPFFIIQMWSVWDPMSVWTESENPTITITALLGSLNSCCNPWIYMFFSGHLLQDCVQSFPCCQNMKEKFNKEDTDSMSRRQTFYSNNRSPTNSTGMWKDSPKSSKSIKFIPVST

Assay [3] deals with 5-hydroxytryptamine receptor 2C (pig). Put plainly: NVS_GPCR_p5HT2C: NovaScreen (NVS) G Protein-Coupled Receptor Assay for pig Serotonin, 5-Hydroxytryptamine Receptor 2C (5HT2C) (AID 2283288). Summed up: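 Pig choroid plexus membranes; radioligand competitive binding, filter-based scintillation counting, read 1 h after dosing. Primary screen in duplicate at 25 uM; actives then run as concentration series; loss of signal versus DMSO baseline.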

In assay [4] the target is guinea pig Bradykinin Receptor B2 (BK2), BDKRB2 (gene 100135486) (UniProt O70526). The experiment in a line: NVS_GPCR_gBK2: NovaScreen (NVS) G Protein-Coupled Receptor Assay for guinea pig Bradykinin Receptor B2 (BK2) (AID 2283292). Summed up: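 Radioligand displacement on guinea pig ileum membranes for 1 h, read by filter-based scintillation counting; loss of signal relative to DMSO. Compounds were screened in duplicate at 25 uM, and those passing the threshold were retested in concentration-response up to 50 uM.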
guinea pig Bradykinin Receptor B2 (BK2), BDKRB2 (gene 100135486), sequence (O70526 whole entry, looked up): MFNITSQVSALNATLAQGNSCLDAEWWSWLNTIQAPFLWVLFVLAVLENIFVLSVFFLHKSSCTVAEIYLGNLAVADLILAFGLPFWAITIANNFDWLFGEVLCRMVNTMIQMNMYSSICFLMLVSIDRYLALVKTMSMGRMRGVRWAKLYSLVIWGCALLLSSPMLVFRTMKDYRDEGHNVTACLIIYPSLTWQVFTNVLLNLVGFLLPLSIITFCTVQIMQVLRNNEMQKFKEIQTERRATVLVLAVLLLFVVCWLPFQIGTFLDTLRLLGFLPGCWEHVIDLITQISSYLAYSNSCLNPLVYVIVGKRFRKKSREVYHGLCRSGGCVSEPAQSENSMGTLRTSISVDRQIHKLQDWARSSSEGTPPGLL

In assay [5] the target is human Thromboxane A2 Receptor (TXA2), TBXA2R (gene 6915) (UniProt P21731). Put plainly: NVS_GPCR_hTXA2: NovaScreen (NVS) G Protein-Coupled Receptor Assay for human Thromboxane A2 Receptor (TXA2) (AID 2283282).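 Note: actives reduce bound radioligand signal relative to DMSO baseline.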 A digest of the protocol: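 Filter scintillation counting of bound radioligand, human platelet protein, 1 h exposure. Single-concentration duplicates (25 uM) first, concentration-response follow-up for actives. Binding loss scored against DMSO baseline.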
human Thromboxane A2 Receptor (TXA2), TBXA2R (gene 6915), sequence (P21731 whole entry, looked up): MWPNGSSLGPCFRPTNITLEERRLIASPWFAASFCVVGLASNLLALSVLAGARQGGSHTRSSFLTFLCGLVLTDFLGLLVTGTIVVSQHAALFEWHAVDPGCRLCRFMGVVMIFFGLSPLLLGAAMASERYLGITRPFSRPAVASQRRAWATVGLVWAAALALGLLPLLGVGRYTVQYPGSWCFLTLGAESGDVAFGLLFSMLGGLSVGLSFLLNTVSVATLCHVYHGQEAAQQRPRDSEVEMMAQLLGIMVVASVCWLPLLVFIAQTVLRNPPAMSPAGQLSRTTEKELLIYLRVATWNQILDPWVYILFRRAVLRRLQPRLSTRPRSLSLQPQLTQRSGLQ

Assay [6] has as its target rat Serotonin, 5-Hydroxytryptamine Receptor 1 (5HT1), Non-Selective Binding, Htr1a (gene 24473) (UniProt P19327). The experiment in a line: NVS_GPCR_r5HT1_NonSelective: NovaScreen (NVS) G Protein-Coupled Receptor Assay for rat Serotonin, 5-Hydroxytryptamine Receptor 1 (5HT1), Non-Selective Binding (AID 2283286). A digest of the protocol:
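Rat cortical membranes, radioligand displacement, 1 h incubation, read by filter scintillation. Primary screen in duplicate at 25 uM. Hits (e.g. ≥30% inhibition) went to concentration-response up to 50 uM, fitted as loss of binding versus DMSO.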

Assay [7] deals with human Opioid Receptor Mu (Opiate Mu), OPRM1 (gene 4988) (UniProt P35372). The experiment in a line: NVS_GPCR_hOpiate_mu: NovaScreen (NVS) G Protein-Coupled Receptor Assay for human Opioid Receptor Mu (Opiate Mu) (AID 2283290).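 Note: hits lower bound tracer signal versus DMSO meaning displacement of the ligand.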 A digest of the protocol: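 Here, radioligand binding to CHO-extracted receptor was measured after 2.5 h using filter-based scintillation detection. Initial single-concentration screening used 25 uM in duplicate with plate controls; confirmed actives went to concentration-response testing.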
human Opioid Receptor Mu (Opiate Mu), OPRM1 (gene 4988), sequence (P35372 whole entry, looked up): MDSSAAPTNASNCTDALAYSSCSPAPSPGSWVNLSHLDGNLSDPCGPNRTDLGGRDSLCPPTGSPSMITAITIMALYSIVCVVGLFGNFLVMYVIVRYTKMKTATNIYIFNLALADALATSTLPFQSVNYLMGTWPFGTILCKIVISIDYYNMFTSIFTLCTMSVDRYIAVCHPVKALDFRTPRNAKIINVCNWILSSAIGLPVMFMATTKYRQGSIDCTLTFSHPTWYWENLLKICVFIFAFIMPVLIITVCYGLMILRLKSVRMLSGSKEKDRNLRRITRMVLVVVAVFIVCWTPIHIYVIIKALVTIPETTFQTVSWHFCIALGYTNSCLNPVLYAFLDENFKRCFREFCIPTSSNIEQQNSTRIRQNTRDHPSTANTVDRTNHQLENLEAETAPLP

The target of assay [8] is human Neurokinin, NK2 Receptor, TACR2 (gene 6865) (UniProt P21452). Put plainly: NVS_GPCR_hNK2: NovaScreen (NVS) G Protein-Coupled Receptor Assay for human Neurokinin, NK2 Receptor (AID 2283278).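 Note: actives reduce bound radioligand signal relative to DMSO baseline.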 Summed up: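 Test chemicals displace a radioligand from receptor prepared from CHO cells in a cell-free format, read after 4 hours by scintillation counting on filters. Screening starts at 25 uM in duplicate, and active chemicals then go to concentration series.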
human Neurokinin, NK2 Receptor, TACR2 (gene 6865), sequence (P21452 whole entry, looked up): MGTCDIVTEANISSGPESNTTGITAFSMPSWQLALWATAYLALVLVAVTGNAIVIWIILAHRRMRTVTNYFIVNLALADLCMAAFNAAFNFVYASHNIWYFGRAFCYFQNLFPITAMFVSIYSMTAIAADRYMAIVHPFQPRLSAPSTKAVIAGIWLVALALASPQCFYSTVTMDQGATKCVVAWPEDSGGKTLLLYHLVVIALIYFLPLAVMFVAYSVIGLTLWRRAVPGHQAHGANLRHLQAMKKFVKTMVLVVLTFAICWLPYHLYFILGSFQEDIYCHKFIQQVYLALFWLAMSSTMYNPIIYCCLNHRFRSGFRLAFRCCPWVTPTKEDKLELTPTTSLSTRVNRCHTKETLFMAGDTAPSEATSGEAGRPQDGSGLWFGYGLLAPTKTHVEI

The target of assay [9] is human Purinergic Receptor P2Y, P2RY1 (gene 5028) (UniProt P47900). Put plainly: NVS_GPCR_hPY2: NovaScreen (NVS) G Protein-Coupled Receptor Assay for human Purinergic Receptor P2Y (AID 2283281). Summed up:
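Cell-free radioligand binding using U937-derived protein, 1 h after dosing, filter-based scintillation counting. Screened in duplicate at 25 uM; actives rerun as concentration-response up to 50 uM; loss of signal versus DMSO.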

The target in assay [10] is human Opioid Receptor Delta 1 (Opiate D1), OPRD1 (gene 4985) (UniProt P41143). Put plainly: NVS_GPCR_hOpiate_D1: NovaScreen (NVS) G Protein-Coupled Receptor Assay for human Opioid Receptor Delta 1 (Opiate D1) (AID 2283280). A digest of the protocol:
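Radioligand displacement on membranes from CHO cells expressing the receptor, read by filter scintillation counting 1 h after dosing. Duplicate single-point screen at 25 uM, then concentration series for actives; loss of signal versus DMSO.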

For assay [11], the target named is Muscarinic acetylcholine receptor M5 (Homo sapiens) (UniProt P08912). Put plainly: NVS_GPCR_hM5: NovaScreen (NVS) G Protein-Coupled Receptor Assay for human Muscarinic, M5 Receptor (AID 2283275). Summed up: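 Radioligand displacement on CHO-derived membrane preparations, 1 h, filter-based scintillation counting. Single-concentration duplicate screen at 25 uM; hits (e.g. 30% inhibition) retested in singleton concentration-response up to 50 uM. Loss of binding fitted versus DMSO.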

Assay [12] deals with human Neuropeptide Receptor Y1 (NPY1), NPY1R (gene 4886) (UniProt P25929). The experiment in a line: NVS_GPCR_hNPY1: NovaScreen (NVS) G Protein-Coupled Receptor Assay for human Neuropeptide Receptor Y1 (NPY1) (AID 2283276). A digest of the protocol:
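Cell-free radioligand binding using receptor extracted from SK-N-MC cells, 1 h incubation, filter-based scintillation counting. Primary screen single concentration 25 uM in duplicate; actives followed in concentration series. Loss of bound signal scored versus DMSO.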

The target in assay [13] is Neuropeptide Y receptor type 2 (Homo sapiens) (UniProt P49146). Put plainly: NVS_GPCR_hNPY2: NovaScreen (NVS) G Protein-Coupled Receptor Assay for human Neuropeptide Receptor Y2 (NPY2) (AID 2283277). A digest of the protocol:
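Radioligand binding on membranes extracted from SK-N-MC cells, cell-free, read 1 h after dosing by filter-based scintillation counting. Loss of signal vs DMSO. Primary screen in duplicate at 25 uM; actives followed up in concentration-response up to 50 uM.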

The target in assay [14] is human Neurotensin Receptor (NTS), NTSR1 (gene 4923) (UniProt P30989). The experiment in a line: NVS_GPCR_hNTS: NovaScreen (NVS) G Protein-Coupled Receptor Assay for human Neurotensin Receptor (NTS) (AID 2283279). Summed up: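 Radioligand displacement on human NTSR1 protein from CHO cells, cell-free, 1 h, filter-based scintillation counting. Primary screen at 25 uM in duplicate; hits rerun in concentration-response up to 50 uM.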
human Neurotensin Receptor (NTS), NTSR1 (gene 4923), sequence (P30989 whole entry, looked up): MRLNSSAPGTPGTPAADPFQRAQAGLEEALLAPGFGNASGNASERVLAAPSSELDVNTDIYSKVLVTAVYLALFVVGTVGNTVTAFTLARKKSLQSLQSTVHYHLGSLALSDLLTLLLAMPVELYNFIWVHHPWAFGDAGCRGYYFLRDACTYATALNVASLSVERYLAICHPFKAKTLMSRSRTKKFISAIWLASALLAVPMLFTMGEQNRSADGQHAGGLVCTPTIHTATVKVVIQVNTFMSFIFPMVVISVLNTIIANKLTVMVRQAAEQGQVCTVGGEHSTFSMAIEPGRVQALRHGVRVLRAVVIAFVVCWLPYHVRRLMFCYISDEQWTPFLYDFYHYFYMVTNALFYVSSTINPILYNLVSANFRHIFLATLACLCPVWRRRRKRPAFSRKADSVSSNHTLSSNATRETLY

Assay [15] addresses human Orphanin, Opioid Related Nociceptin Receptor 1 (ORL1), OPRL1 (gene 4987) (UniProt P41146). Put plainly: NVS_GPCR_hORL1: NovaScreen (NVS) G Protein-Coupled Receptor Assay for human Orphanin, Opioid Related Nociceptin Receptor 1 (ORL1) (AID 2283283). Summed up:
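Filter-based radioligand displacement with receptor extracted from HEK293 cells, read 1 hour after dosing by scintillation counting. Duplicate single-point screen at 25 uM; qualifying chemicals then run in concentration-response to 50 uM, analysed relative to DMSO.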

The target in assay [16] is mouse Cholecystokinin, CCK1 Receptor (CCKA), Cckar (gene 12425) (UniProt O08786). Put plainly: NVS_GPCR_mCCKAPeripheral: NovaScreen (NVS) G Protein-Coupled Receptor Assay for mouse Cholecystokinin, CCK1 Receptor (CCKA) (AID 2283285). A digest of the protocol:
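Radioligand competitive displacement on mouse pancreatic membranes, 2 h incubation; filter-based scintillation counting, loss of signal versus DMSO. Single-concentration screen at 25 uM in duplicate, actives retested in concentration-response up to 50 uM.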

Assay [17] relates to rabbit Platelet Activating Factor Receptor (PAF), gene 100354046. The experiment in a line: NVS_GPCR_rabPAF: NovaScreen (NVS) G Protein-Coupled Receptor Assay for rabbit Platelet Activating Factor Receptor (PAF) (AID 2283287). Summed up: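 Rabbit platelet membrane preparation; radioligand displacement read by filter-based scintillation counting 1 h after dosing, loss of signal versus DMSO. Primary screen in duplicate at 25 uM, actives followed up in concentration series.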

Assay [18] deals with guinea pig Atrionatriuretic Peptide Receptor A (ANPA), gene 100135578. Put plainly: NVS_GPCR_gANPA: NovaScreen (NVS) G Protein-Coupled Receptor Assay for guinea pig Atrionatriuretic Peptide Receptor A (ANPA) (AID 2283291). Summed up: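 Radioligand binding to guinea pig cerebellar membranes was measured after 1 h by filter-based scintillation counting. Chemicals were tested in duplicate at 25 uM, with hits run in concentration-response to a maximum of 50 uM. Binding loss was fitted against DMSO.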

guinea pig Serotonin, 5-Hydroxytryptamine Receptor 4 (5HT4), HTR4 (gene 100135548), sequence (O70528 whole entry, looked up): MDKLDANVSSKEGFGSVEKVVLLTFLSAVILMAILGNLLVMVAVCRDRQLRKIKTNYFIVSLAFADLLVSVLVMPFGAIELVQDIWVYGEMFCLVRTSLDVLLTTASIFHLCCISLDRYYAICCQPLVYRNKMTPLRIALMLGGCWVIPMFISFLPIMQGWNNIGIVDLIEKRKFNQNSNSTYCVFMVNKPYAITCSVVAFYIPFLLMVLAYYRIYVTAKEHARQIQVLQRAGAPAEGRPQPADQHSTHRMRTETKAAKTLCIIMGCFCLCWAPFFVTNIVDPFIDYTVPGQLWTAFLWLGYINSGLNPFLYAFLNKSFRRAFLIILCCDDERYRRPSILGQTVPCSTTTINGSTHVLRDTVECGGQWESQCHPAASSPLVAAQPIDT
human Opioid Receptor Delta 1 (Opiate D1), OPRD1 (gene 4985), sequence (P41143 whole entry, looked up): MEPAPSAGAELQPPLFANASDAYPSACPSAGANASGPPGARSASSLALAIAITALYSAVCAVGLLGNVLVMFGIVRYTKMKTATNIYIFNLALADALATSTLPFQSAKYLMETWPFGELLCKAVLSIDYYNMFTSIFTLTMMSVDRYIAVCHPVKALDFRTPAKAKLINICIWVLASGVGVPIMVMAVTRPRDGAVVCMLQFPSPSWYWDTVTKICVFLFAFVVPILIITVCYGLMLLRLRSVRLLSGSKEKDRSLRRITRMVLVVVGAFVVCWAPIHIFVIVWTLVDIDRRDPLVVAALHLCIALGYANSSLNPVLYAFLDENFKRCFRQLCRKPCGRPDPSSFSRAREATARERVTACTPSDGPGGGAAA
human Purinergic Receptor P2Y, P2RY1 (gene 5028), sequence (P47900 whole entry, looked up): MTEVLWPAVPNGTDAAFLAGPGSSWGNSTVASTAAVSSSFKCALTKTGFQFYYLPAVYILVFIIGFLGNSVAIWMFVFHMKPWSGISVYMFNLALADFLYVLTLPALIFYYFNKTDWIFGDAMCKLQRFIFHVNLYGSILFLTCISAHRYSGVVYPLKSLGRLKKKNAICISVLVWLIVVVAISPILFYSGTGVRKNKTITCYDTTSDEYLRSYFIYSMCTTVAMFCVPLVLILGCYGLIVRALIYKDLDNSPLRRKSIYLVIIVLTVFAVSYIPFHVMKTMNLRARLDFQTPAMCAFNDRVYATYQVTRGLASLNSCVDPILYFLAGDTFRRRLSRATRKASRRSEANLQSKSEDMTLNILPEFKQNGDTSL
mouse Cholecystokinin, CCK1 Receptor (CCKA), Cckar (gene 12425), sequence (O08786 whole entry, looked up): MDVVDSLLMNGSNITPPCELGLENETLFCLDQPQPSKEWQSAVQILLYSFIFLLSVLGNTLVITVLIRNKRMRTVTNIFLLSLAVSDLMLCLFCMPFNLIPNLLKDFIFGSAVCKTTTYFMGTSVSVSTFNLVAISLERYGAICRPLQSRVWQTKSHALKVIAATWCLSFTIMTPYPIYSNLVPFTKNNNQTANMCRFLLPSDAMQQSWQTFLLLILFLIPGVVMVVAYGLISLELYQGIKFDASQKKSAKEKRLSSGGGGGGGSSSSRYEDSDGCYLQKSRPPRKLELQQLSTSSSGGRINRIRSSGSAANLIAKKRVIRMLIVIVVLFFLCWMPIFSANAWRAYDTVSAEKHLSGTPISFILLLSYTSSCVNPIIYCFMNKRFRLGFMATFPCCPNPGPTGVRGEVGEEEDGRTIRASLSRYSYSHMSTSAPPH
human Orphanin, Opioid Related Nociceptin Receptor 1 (ORL1), OPRL1 (gene 4987), sequence (P41146 whole entry, looked up): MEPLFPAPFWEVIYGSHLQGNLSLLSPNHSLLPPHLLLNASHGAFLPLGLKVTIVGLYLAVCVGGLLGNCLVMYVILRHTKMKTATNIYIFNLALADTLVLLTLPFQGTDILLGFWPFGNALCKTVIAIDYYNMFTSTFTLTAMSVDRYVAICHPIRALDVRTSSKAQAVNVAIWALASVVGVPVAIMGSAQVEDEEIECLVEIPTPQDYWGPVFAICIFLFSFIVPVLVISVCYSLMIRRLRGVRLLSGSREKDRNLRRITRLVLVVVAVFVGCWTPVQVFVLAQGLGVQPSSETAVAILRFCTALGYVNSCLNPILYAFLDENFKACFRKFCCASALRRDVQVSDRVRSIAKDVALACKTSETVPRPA
human Neuropeptide Receptor Y1 (NPY1), NPY1R (gene 4886), sequence (P25929 whole entry, looked up): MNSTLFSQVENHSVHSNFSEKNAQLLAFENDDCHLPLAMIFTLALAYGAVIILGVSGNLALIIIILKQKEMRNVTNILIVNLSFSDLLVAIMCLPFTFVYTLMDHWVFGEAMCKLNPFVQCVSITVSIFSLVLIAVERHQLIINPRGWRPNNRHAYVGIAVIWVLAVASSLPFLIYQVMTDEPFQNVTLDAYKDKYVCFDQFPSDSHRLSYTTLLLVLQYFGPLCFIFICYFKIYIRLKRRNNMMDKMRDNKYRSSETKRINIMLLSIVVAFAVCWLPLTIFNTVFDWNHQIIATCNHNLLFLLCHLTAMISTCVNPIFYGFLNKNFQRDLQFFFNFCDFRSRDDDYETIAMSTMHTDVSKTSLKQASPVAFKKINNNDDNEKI

What is called AC50 is the midpoint of the concentration-response curve, whichever way the signal moves. For `O=C(N[C@H]1CN2CCC1CC2)c1cc2ccoc2cn1`, the half-maximal activity concentration (AC50) in assay [1] was 16.4 µM (active).
Consider `Cc1ccc(O)c(C)c1`, for which the AC50 in assay [2] was 0.12 µM (active). For the same compound, the compound was called inactive in [3] and in [4].
For `CCC(C)(CC)c1cc(NC(=O)c2c(OC)cccc2OC)on1`, in assay [5], the AC50 is 1.03 µM (active). In addition, the outcome in assay [6] was inactive.
Consider `Clc1ccc(C(c2ccccc2Cl)C(Cl)(Cl)Cl)cc1` (stereo not given), for which the compound was called inactive in assay [7].
As to `CC1=C2C[C@H]3[C@@H](CC=C4C[C@@H](O)CC[C@@]43C)[C@@H]2CC[C@]12O[C@@H]1C[C@H](C)CN[C@H]1[C@H]2C`, the result in [1] was inactive.
Regarding `Oc1c(Cl)c(Cl)c(Cl)c(Cl)c1Cl`, the compound was classed as inactive in [8], in assay [9] and in assay [2].
With `C[C@]12CCC(=O)C=C1CC[C@@H]1[C@@H]2CC[C@@]2(C)[C@H]1CC[C@]2(C)O`, the compound was classed as inactive in assay [10] and in assay [7].
For the compound `CCCCCCCCCc1ccc(O)cc1`, the compound was classed as inactive in assay [9].
On to `Cc1cc(O)ccc1Cl`, for which the AC50 in assay [3] is 9.65 µM (active).
For `O=C(O)C(F)(F)C(F)(F)C(F)(F)C(F)(F)C(F)(F)C(F)(F)C(F)(F)C(F)(F)C(F)(F)F`, the AC50 in assay [10] was 16.4 µM (active); in [5], 25 µM (active); in assay [7], 25 µM (active). Further, the compound was classed as inactive in [9].
As for `CCCCCCCCCC[N+](C)(C)CCCCCCCCCC`, the AC50 in [11] was 2.39 µM (active); in [12], 7.12 µM (active); in assay [13], 11.6 µM (active); in assay [8], 2.98 µM (active); in assay [14], 4.36 µM (active); in [10], 4.31 µM (active). Also, the AC50 in [5] is 14.3 µM (active); in assay [15] it was 7.48 µM (active); in [16], 6.6 µM (active); in assay [17] it was 7.2 µM (active); in [3], 21.1 µM (active); in assay [7] it was 4.3 µM (active). In addition, in [1], the AC50 was 21.9 µM (active).
In the case of `O=C(NC(=O)c1c(F)cccc1F)Nc1cc(Cl)c(OC(F)(F)C(F)F)c(Cl)c1`, the call in [5] was inactive.
`ClC1=C(Cl)[C@]2(Cl)[C@@H]3[C@H]4C[C@H]([C@@H]5O[C@H]45)[C@@H]3[C@@]1(Cl)C2(Cl)Cl`: in assay [18], the result was inactive.
On to `CC(C)C(=O)OCC(C)(C)C(OC(=O)C(C)C)C(C)C` (stereo not given), for which the compound was called inactive in [4].
With `CCOC(=O)C(O)(c1ccc(Cl)cc1)c1ccc(Cl)cc1`, in [5], the outcome was inactive. Also, the half-maximal activity concentration (AC50) in assay [16] is 11.7 µM (active); in assay [17], 7.46 µM (active).
Consider `CC(C)(O)C(=O)Nc1ccc([N+](=O)[O-])c(C(F)(F)F)c1`, for which the compound was called inactive in assay [9]. Besides, in assay [3], the AC50 is 19.2 µM (active).
